# Compounds with a hit are over-represented: about 19% of the library has one in this group of screens.
# HT1080-NT tox = qHTS for induction of synthetic lethality in tumor cells producing 2HG: qHTS for the HT-1080-NT fibrosarcoma cell line; HT-1080-NT fibrosarcoma viability, CellTiter-Glo ATP luminescence, 48 h; Potency, µM (doses to about 46.1 µM), for the others: top-dose activity, negative = less viability, actives largely listed as cytotoxic; actives 1.6% (n = 360,000); AID 686970, 2013;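 further: NT is the 2HG producing partner of a matched IDH1 knockdown line; potency means the concentration at half of the fitted maximal effect; 0% = DMSO-treated cells and -100% = media-only wells without cells; nearly all actives have a fitted effect of over 55% in size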
#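 Fibrosarcoma NT cells, 750 per well in 5% FBS RPMI, were exposed to compound for 48 hours. Viability: CellTiter-Glo luminescence.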
# HT1080 IDH1KD tx = qHTS for induction of synthetic lethality in tumor cells producing 2HG: qHTS for the HT-1080-IDH1KD cell line | HT-1080 IDH1 knockdown viability, ATP luminescence, 48 h | Potency, µM (titrated, usually from 46.1 µM), for inactives: at the top dose activity, negative = toxicity, usual class: cytotoxic | actives 2% (n = 360,000);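 further: potency means the concentration at half of the fitted maximal effect; 0% = DMSO wells and -100% = cell-free medium wells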
#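 IDH1KD HT-1080 cells, 750/well, RPMI + 5% FBS; compound pinned after 2 h settling; 48 h, 37 °C; CellTiter-Glo luminescence; % activity normalised to DMSO and no-cell wells; curves fitted, classed by r2 and efficacy.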
# TDP1 cell CPT = qHTS for Inhibitors of human tyrosyl-DNA phosphodiesterase 1 (TDP1): qHTS in cells in presence of CPT | chicken DT40 Tdp1-/-;hTDP1 cells + 20 nM CPT, ATP luminescence, 48 h | Potency, µM (titrated, usually from 46.2 µM), without a hit: top-dose activity change, negative = growth inhibition, most hits filed as inhibitors | actives 12% (n = 420,000) | AID 686979, 2013; further: potency means the concentration at half of the fitted maximal effect; nearly all actives have a fitted effect of over 55% in size
#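 Cell growth measured by CellTiter-Glo luminescence after a minimum 48 h, 37 C compound exposure with 20 nM CPT in Tdp1-knockout DT40 cells stably expressing hTDP1, seeded 400/well; qHTS titration format.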
# IL-1B inflam inh = qHTS for Inhibitors of Inflammasome Signaling: IL-1-beta AlphaLISA Primary Screen; THP-1 LPS/ATP IL-1B secretion, AlphaLISA, 16 h; active compounds read low; activity change, % at 57.5 µM; actives 4.7% (n = 360,000); AID 743279, 2014; in the data active means activity change below about -50%; inconclusive means mostly about -30% to -49%
#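 THP-1 cells pretreated 1 hr with compounds (up to 57.5 uM final), then stimulated with LPS (250 ng/mL final) plus ATP (1.25 mM final); secreted IL-1B measured by AlphaLISA after 16 hr, decreased signal indicating inhibition.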
# DT40 TDP1 no CPT = qHTS for Inhibitors of human tyrosyl-DNA phosphodiesterase 1 (TDP1): qHTS in cells in absence of CPT. DT40 Tdp1-/- hTDP1 cells, no CPT, ATP luminescence, 48 h. Potency, µM (doses to about 46.2 µM), inactives show top-dose activity change, negative = growth inhibition, hits mostly inhibitors. actives 15% (n = 420,000). AID 686978, 2013; further: potency means the concentration at half of the fitted maximal effect; nearly all actives have a fitted effect of over 55% in size
#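 Stably hTDP1-transfected Tdp1-null chicken DT40 cells were treated with library compounds minus camptothecin and grown for at least 48 hr at 37 °C, after which cellular ATP was quantified by luminescence.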
# An asterisk follows results filed as active; ? = inconclusive; nt = no result shown; ! = not active in a repeat. Unless noted, the call rests on the fitted dose curve; in most records, active means well fitted curve in the direction sought with a large enough effect; inconclusive means small, poorly fitted or top-dose-only effect, or another doubt; inactive means no such curve, though single readings can be large; an effect the other way counts as inactive or inconclusive. Unless noted, on the % scale 0 is the no-effect control and ±100 the full control effect.
SMILES,HT1080-NT tox,HT1080 IDH1KD tx,TDP1 cell CPT,IL-1B inflam inh,DT40 TDP1 no CPT
COc1ccc(C)c2sc(N(CCCN(C)C)C(=O)c3ccc4c(c3)OCCO4)nc12,-24%,?,?,?,?
CCCSCCCNC(=O)C1CCN(c2nn3cc(-c4ccc(F)cc4)nc3s2)CC1,nt,nt,5.2µM*,nt,?
CC(C)NC(=O)c1cnc2sc(N3CCCCCC3)nn2c1=O,nt,nt,-4%,nt,-20%
Oc1cc2c(c(Cl)c1O)CCNCC2c1ccccc1 (configuration not stated),?,?,8.2µM*,39,8.2µM*!
C=C1CC[C@@H]2O[C@@]2(C)CC[C@H]2[C@H]1CC2(C)C,nt,nt,3%,nt,1%
CCN(CC)c1ccc(NC(=O)CN2C(=O)CSc3ncccc32)c(C)c1,-9%,-5%,5.2µM*,11,7.3µM*
N#CCOC(=O)[C@H](Cc1c[nH]c2ccccc12)NS(=O)(=O)c1ccc(Cl)cc1,0%,3%,-20%,34,-30%
COc1ccc2cc(C(=O)c3ccccc3)c(=O)oc2c1,11%,0%,-21%,-8,-9%
Cc1ccc(-n2nc3c(=O)n(CCCC(=O)NCCc4ccccc4C)nc(C)c3c2C)cc1,0%,-3%,?,?,12µM*
Cc1sc(N/N=C/c2cc([N+](=O)[O-])ccc2O)nc1-c1ccccc1,-8%,-1%,15µM*,7,15µM*
COC(=O)c1ccc2nc(-c3ccc(OC)c(OC)c3)c(Cc3ccc(C)cc3)n2c1,?,?,?,-6,21µM*
COc1ccc(-c2c(-c3ccccc3OC)sc3ccccc23)cc1C=O,?,?,?,20,18µM*
Cc1cc(F)ccc1NC(=O)c1cc(S(=O)(=O)N2CCc3ccccc32)cn1C,6%,-14%,?,-9,26µM*
CSc1cccc(NC(=O)CN(c2cc(C)ccc2C)S(C)(=O)=O)c1,-20%,-26%,-12%,?,?
COc1ccc(C(CNC(=O)c2oc3c(Cl)cccc3c2C)N2CCCC2)cc1 (configuration not stated),-4%,-1%,16µM*,?,23µM*
O=c1c2c(nc3c(-c4ccc(Cl)cc4)c[nH]n13)CCC2,-21%,?,2.3µM*,53,4.6µM*
Cc1cc(C)nc(-n2nc(C)c3c2N(Cc2ccccc2F)C(=O)CC3c2ccc(Cl)cc2)n1 (configuration not stated),nt,nt,23µM*,nt,23µM*
Cn1c(=O)c2c(ncn2CC(=O)N2CCN(c3ccccc3F)CC2)n(C)c1=O,16%,5%,-7%,30,2%
O=C(COc1ccc(-c2ccccc2)cc1)N/N=C/c1cccnc1,-11%,-9%,?,8,?
O=C(Cn1c(C(F)(F)F)nc2ccccc21)Nc1ccccc1N1CCOCC1,14%,15%,-24%,18,-26%
CCOc1ccc(S(=O)(=O)Nc2cccc(C(=O)NCCCN3CCCC3=O)c2)cc1,-4%,-7%,-28%,0,-26%
CCOC(=O)c1ccc(N2C(=O)c3n[nH]c(-c4cccs4)c3C2c2ccc(C)cc2)cc1 (configuration not stated),nt,nt,1%,nt,-2%
CN(CC(=O)N(CCO)Cc1ccccc1)S(=O)(=O)c1ccc2c(c1)c(=O)n(C)c(=O)n2C,24%,4%,-4%,0,-1%
Cc1ccccc1C(=O)NCC(=O)NC1CC1,-4%,0%,-22%,-1,-11%
NC(=O)C1CCN(C(=O)CCC(=O)c2ccc(F)cc2)CC1,-1%,-8%,-4%,-7,-20%
SMILES,HT1080-NT tox,HT1080 IDH1KD tx,TDP1 cell CPT,IL-1B inflam inh,DT40 TDP1 no CPT
O=C(Cc1ccc2c(c1)OCCO2)N/N=C/c1ccco1,4%,0%,2%,-14,-9%
COc1c(C)cc(S(=O)(=O)NCc2ccccn2)c(C)c1C,10%,15%,9%,23,12%
O=C(NCC(O)c1ccccc1)c1cccs1 (configuration not stated),14%,4%,-2%,-13,-17%
CCC(CC)NC(=O)CN1CCN(S(=O)(=O)c2cccs2)CC1,4%,5%,11%,14,-3%
Cn1c(CC(=O)Nc2ccc(F)cc2)c(Sc2ccccc2)c2ccccc21,-7%,-3%,?,30,-16%
N#Cc1ccc(OCC(=O)Nc2ccc(N3CCCC3)cc2)cc1,0%,0%,?,-5,12µM*
O=C(Nc1cccc2ccccc12)c1ccc(OC(=S)N2CCOCC2)cc1,?,?,23µM*,7,23µM*
CCOC(=O)C(=C1Nc2ccccc2N1)n1c(-c2ccco2)nc2ccccc21,-6%,-2%,7.3µM*,3,?
N#Cc1ccccc1S(=O)(=O)N1CCN(CC(=O)Nc2ccccc2C(=O)NC2CC2)CC1,3%,-2%,-23%,21,-21%
Nc1nc(=S)ss1,6%,17%,16µM*,-98*,7.3µM*
CCN(CC)c1ccc(/C=C(\C#N)c2ccccn2)cc1,?,?,2.6µM*,?,2.6µM*
COc1cccc(/C=N/NC(=O)c2ccc([N+](=O)[O-])cc2Cl)c1O,?,?,4.6µM*,69,4.6µM*
COc1ccc(Cn2c(C(=O)O)c(CNCC(C)c3ccccc3)c3ccc(OC)cc32)cc1 (configuration not stated),nt,nt,?,nt,23µM*
COc1ccccc1CNC(=O)CCC1N=C2c3ccccc3N=C(SCc3ccc(C)cc3C)N2C1=O (configuration not stated),nt,nt,16µM*,nt,?
CCOc1ccc(Br)cc1S(=O)(=O)Nc1ccc(N2CCOCC2)cc1,-12%,-8%,?,14,?
